Results taken from PubChem BioAssay AID1159580 (chemical genetic matrix, 2015).
Among all 5,500 compounds or so, about 2,000 (36%) were called active. Not shown: some 18% with an inconclusive outcome. No stated cut-off is given here; in the data, active means normalized growth mostly below about 0.91 (no sharp cut-off); inconclusive means no clear call, values can overlap the other calls; inactive means mostly above about 0.92. This is one part of the list.

Assay: chemical genetic growth profiling, strain panel (AID 1159580);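 further: tested at 20 µM; growth read once vehicle control cultures reached saturation at 30 °C; 1 = growth at the plate median or of vehicle wells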
Conditions: growth OD
[1] = S. cerevisiae deletion strains, locus YAL013W, strain DEP1, stronger effect = lower value
[2] = S. cerevisiae deletion strains, locus YGR078C, strain PAC10, stronger effect = lower value
[3] = S. cerevisiae deletion strains, locus YMR263W, strain SAP30, stronger effect = lower value
[4] = S. cerevisiae deletion strains, locus YMR307W, strain GAS1, stronger effect = lower value
[5] = S. cerevisiae deletion strains, locus YNL153C, strain GIM3, stronger effect = lower value
[6] = S. cerevisiae deletion strains, locus YNL322C, strain KRE1, stronger effect = lower value

Measured: normalized growth

C#CCN1C(C)=C(C(=O)OC)C(c2cccc([N+](=O)[O-])c2)C(C(=O)OCC)=C1C (configuration not stated)
inactive: [1] 1.01 | S. cerevisiae deletion strains, locus YAL040C, strain CLN3, stronger effect = lower value 0.971 | S. cerevisiae deletion strains, locus YCL061C, strain MRC1 (second series), stronger effect = lower value 1 | S. cerevisiae deletion strains, locus YDR363W, strain ESC2, stronger effect = lower value 1.01 | S. cerevisiae deletion strains, locus YER002W, strain NOP16, stronger effect = lower value 1.02 | [2] 0.996 | [3] 1.02 | [4] 0.998 | S. cerevisiae deletion strains, locus YNL128W, strain TEP1, stronger effect = lower value 1.03 | [5] 0.988 | S. cerevisiae deletion strains, locus YNL175C, strain NOP13, stronger effect = lower value 1.04 | S. cerevisiae deletion strains, locus YNL197C, strain WHI3, stronger effect = lower value 1.03 | S. cerevisiae deletion strains, locus YNL224C, strain SQS1, stronger effect = lower value 1 | [6] 1 | S. cerevisiae deletion strains, locus YOR083W, strain WHI5 (second series), stronger effect = lower value 1.04

CCOC(=O)c1c(Nc2ccccc2)sc([N+](=O)[O-])c1N
active: S. cerevisiae deletion strains, locus YLR085C, strain ARP6, stronger effect = lower value 0.762 | [4] 0.66 | S. cerevisiae deletion strains, locus YPL241C, strain CIN2, stronger effect = lower value 0.849
inactive: [1] 0.941 | S. cerevisiae deletion strains, locus YBR229C, strain ROT2, stronger effect = lower value 1.01 | S. cerevisiae deletion strains, locus YDL101C, strain DUN1, stronger effect = lower value 1.02 | S. cerevisiae deletion strains, locus YDR150W, strain NUM1, stronger effect = lower value 0.969 | S. cerevisiae deletion strains, locus YEL061C, strain CIN8, stronger effect = lower value 0.985 | [2] 0.985 | S. cerevisiae deletion strains, locus YHR030C, strain SLT2, stronger effect = lower value 0.743 | S. cerevisiae deletion strains, locus YHR087W, strain rtc3, stronger effect = lower value 0.98 | S. cerevisiae deletion strains, locus YJR043C, strain POL32, stronger effect = lower value 0.956 | S. cerevisiae deletion strains, locus YJR075W, strain HOC1, stronger effect = lower value 0.949 | S. cerevisiae deletion strains, locus YKL190W, strain CNB1, stronger effect = lower value 0.977 | S. cerevisiae deletion strains, locus YLR039C, strain RIC1, stronger effect = lower value 0.964 | S. cerevisiae deletion strains, locus YLR058C, strain SHM2 (second series), stronger effect = lower value 1 | S. cerevisiae deletion strains, locus YLR262C, strain YPT6, stronger effect = lower value 0.965 | S. cerevisiae deletion strains, locus YML094W, strain GIM5, stronger effect = lower value 0.961 | S. cerevisiae deletion strains, locus YMR219W, strain ESC1, stronger effect = lower value 0.998 | [3] 0.931 | [5] 0.986 | S. cerevisiae deletion strains, locus YNL298W, strain CLA4 (second series), stronger effect = lower value 0.917 | [6] 0.985 | S. cerevisiae deletion strains, locus YNR030W, strain Alg12, stronger effect = lower value 0.952 | S. cerevisiae deletion strains, locus YPL055C, strain LGE1, stronger effect = lower value 0.846 | S. cerevisiae deletion strains, locus YPR135W, strain CTF4, stronger effect = lower value 0.783 | S. cerevisiae strains, strain wild type, stronger effect = lower value 0.977
